D3 antag = qHTS of D3 Dopamine Receptor Antagonist: qHTS; D3R cells, DiscoveRx beta-arrestin luminescence, antagonist mode; hits give low values; max response, negative = inhibition, %; 360,000 compounds, 2.5% hits; in the data active means max response below about -50%; inconclusive means no clear call, values can overlap the other calls; further: on the % scale 0 is the no-effect control and ±100 the full control effect
Target sequence (P35462 whole entry, looked up): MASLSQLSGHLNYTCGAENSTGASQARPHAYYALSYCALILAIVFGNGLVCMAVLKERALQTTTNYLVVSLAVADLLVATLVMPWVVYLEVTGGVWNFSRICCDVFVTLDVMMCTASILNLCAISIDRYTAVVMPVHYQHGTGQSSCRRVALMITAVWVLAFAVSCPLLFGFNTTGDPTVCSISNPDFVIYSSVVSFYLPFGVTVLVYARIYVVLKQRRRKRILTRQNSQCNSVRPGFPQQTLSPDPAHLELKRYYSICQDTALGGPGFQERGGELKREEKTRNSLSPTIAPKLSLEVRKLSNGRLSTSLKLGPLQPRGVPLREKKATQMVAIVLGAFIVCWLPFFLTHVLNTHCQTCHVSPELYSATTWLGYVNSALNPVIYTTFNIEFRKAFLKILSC
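Cells plated overnight at 1500 cells/well, then exposed to library compounds with dopamine controls for 90 minutes at 37 degrees C. DiscoveRx reagent added for 30–60 minutes at room temperature; luminescence read, quantitative HTS format.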
a7 integrin act = qHTS for Activators of Integrin-Mediated Alleviation for Muscular Dystrophy; Potency, µM (highest dose often 38.3 µM), for the others: top-dose activation, actives largely listed as activators; alpha7betagal myoblasts, beta-gal FDG fluorescence, 48 h; AID 624291, 2012; 350,000 compounds, 0.064% hits; active means well fitted activation curve with a large enough effect; inconclusive means small, poorly fitted or top-dose-only effect; inactive means no such curve, though single readings can be large or run the other way;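 further: potency means the concentration at half of the fitted maximal effect; 100% = response of the positive control SU9516; nearly all actives have a fitted effect of over 60% in size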
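alpha7betagal+/- myoblasts (passage 13, 250/well) treated 48 h at 37C with compounds at 1:260 dilution of DMSO stock. Lysed, then beta-galactosidase activity read as FDG fluorescence (ex 480/em 540) after 30 min, with pre-read for autofluorescence.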
D3 ag = qHTS of D3 Dopamine Receptor Agonist: qHTS; D3R DiscoveRx beta-arrestin cells, luminescence, 90 min; max activation, %; 410,000 compounds, 0.58% hits; AID 652048, 2013; in the data active means max activation above about 30%; further: 0% is about no effect
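Cells at 1500/well, incubated overnight, then treated with pinned compounds (dopamine as control) for 90 min at 37 degrees C. DiscoveRx reagent added for 30 - 60 minutes at room temperature; luminescence read.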
Numbers without * were called inactive; ? = inconclusive; . = not tested or not shown; [ ] = another dose, or the depositor's remark. A selection: hits, their analogues and other compounds. The true share with any hit is near 2.9%.

SMILES	D3 antag	a7 integrin act	D3 ag
C=CCNCCCCOc1ccc(C)cc1[N+](=O)[O-]	-82*	-38%	1
Cc1ccc(S(=O)(=O)N(C)C)cc1NC(=O)c1cc(=O)[nH]c2ccccc12	-6	20%	3
O=[N+]([O-])/C=C/c1cn(Cc2ccc(Cl)cc2)c2ccccc12	-53*	-13%	-4
Nc1ncnc2c1ncn2[C@@H]1O[C@H](CN=C2NS(=O)(=O)c3ccccc32)[C@@H](O)[C@H]1O	2	-26%	2
Cc1ccc(C(=O)Nc2nnc(S(=O)(=O)N3CCOCC3)s2)cc1	-57*	1%	-9
Cc1cccc(C(=O)CC(=O)c2cc(Cl)ccc2O)c1	-79*	-54%	0
O=C(COC(=O)CSc1ccc2ccccc2c1)NCc1ccc2c(c1)OCO2	-14	17%	-8
COc1cccc(N2CCN(C(=O)c3c(C)oc4ncnc(N5CCCCC5)c34)CC2)c1	.	.	-13
CNc1cc([N+](=O)[O-])ccc1N/C=C/C(=O)c1cccs1	-7	3%	-22
CN(C(=O)Cn1c(=O)oc2ccccc21)C1CCCCC1	1	-18%	2
COc1cccc(C(=O)NC(=O)Nc2ccc(-n3nc(C(F)(F)F)cc3C(F)(F)F)cc2)c1	.	.	-3
CCCC1=Nc2cc(C(=O)N3CCC(C(N)=O)CC3)ccc2Sc2ccccc21	11	5%	2
COc1ccc(C=C2C(=O)c3ccccc3C2=O)cc1O	14	2%	2
CCc1ccc(-n2c(SCc3ccccc3C)nc3[nH]ncc3c2=O)cc1	.	.	10
C[C@@H](NC(=O)[C@@H]1CCCN1C(=O)[C@@H]1CCCN1C(=O)c1cccs1)c1ccccc1	29	.	1
O=C(NC1CCN(Cc2ccccc2)CC1)c1ccccc1OCc1ccccc1	-99*	0%	-23
S=c1[nH]nc(-c2cccnc2)n1Cc1ccccc1	-53*	1%	-7
Cc1cccc(NC(=O)c2ccc(S(=O)(=O)N(C)C)cc2)c1	0	15%	-6
CCOC(=O)c1cnc2ccc(C(=O)OC)cc2c1Nc1ccc2c(c1)OCCO2	17	5%	8
COc1cc(/C=C/C(=O)O)cc(S(=O)(=O)Nc2ccc3nc(C)sc3c2)c1OC	4	?	0
COc1ccccc1C1CCN(Cc2ccccc2Cl)CC1	-75*	-37%	-42
Cc1ccccc1NC(=S)NCC(c1cccnc1)N(C)C (stereo unspecified)	1	-13%	2
CCCCn1c(SCC(=O)NCc2ccco2)nc2ccc(N3CCOCC3)cc2c1=O	23	-43%	10
Cc1ccc(/C=N/NC(=O)c2c(-c3ccccc3)noc2C)o1	2	-14%	1
CCS(=O)(=O)c1ccccc1C(=O)NC1CCCc2ccccc21 (stereo unspecified)	-19	-11%	1
SMILES	D3 antag	a7 integrin act	D3 ag
CNCCCC1Sc2ccccc2Oc2ccccc21 (stereo unspecified)	-74*	-57%	2
CC(C)(C)c1ccc(OCC(O)CN2CCCC2)cc1 (stereo unspecified)	1	7%	-20
Cc1cc(F)ccc1-c1cc(C(=O)NCC2CCCCC2)[nH]n1	-28	.	-18
CCc1ccc(NC(=S)NCC2CCCN2CC)cc1 (stereo unspecified)	-75*	0%	-27
CCC(=O)c1ccc(OCC(O)CN2CCN(S(=O)(=O)N3CCCCC3)CC2)cc1 (stereo unspecified)	-4	-6%	0
CC(NC(=O)NC1CCCCC1)C(c1cccs1)N1CCN(c2ccccc2)CC1 (stereo unspecified)	-55*	-13%	-8
CCOC(=O)Cc1csc(NS(=O)(=O)c2ccc3c4c(cccc24)C(=O)N3CC)n1	-66*	13%	0
COc1ccc(S(=O)(=O)N2CCC(C(=O)NCc3ccc(C)cc3)CC2)cc1	13	8%	1
COc1cc(C2NC(=O)N(C)C3=C2C(=O)N(c2cccc(Cl)c2)C3)ccc1O (stereo unspecified)	.	.	2
Cc1cccc(NC(=O)NC2CCCCCCC2)c1	-4	-10%	8
CCOC(=O)N1CCN(C(=O)/C(=C/c2ccc(Cl)cc2)NC(=O)c2ccccc2)CC1	8	-18%	-2
COc1ccc(S(=O)(=O)N2CCC(NC(=O)c3ccccc3)CC2)cc1	-16	-3%	-11
COc1ccc(C(C)(NC(C)=O)c2nc(-c3cncnc3)cs2)cc1 (stereo unspecified)	-15	.	6
CC1CCCN(CCOCCSc2ccccc2)C1 (stereo unspecified)	-73*	-20%	-12
CCCc1c(C(=O)N/N=C/C=C/c2ccccc2)nnn1-c1nonc1N	-18	5%	0
CC1CCN(CCOCCOc2ccccc2Br)CC1	-61*	-40%	-21
CCn1c(SCC(=O)N(C)C2CCCCC2)nc2cc(S(N)(=O)=O)ccc21	-19	-22%	10
O=C(CN1C(=O)C2(OCCO2)c2ccccc21)c1ccc(Cl)cc1	-22	-2%[7.66 µM]	3
CCOC(=O)CCc1c(C(=O)OCC)[nH]c(CC)c1C(=O)OCc1ccccc1	27	-24%	31*
N#Cc1c(N)nc(SCC(=O)NC2CCCCC2)c(C#N)c1-c1ccc(Cl)cc1	-12	19%	46*
CNC1=C(N(C(C)=O)c2ccc(Br)cc2)C(=O)c2ccccc2C1=O	-23	-55%	-2
CCc1nnc(NC(=O)c2oc3ccc(Br)cc3c2C)s1	-6	0%	1
CC(C)Oc1ccc(S(=O)(=O)N2CCCCC2)cc1NC(=O)CN1C(=O)NC(C)(C2CC2)C1=O (stereo unspecified)	?	-5%	-2
CCN1CCN(c2nc(Nc3ccccc3F)nc(N)c2[N+](=O)[O-])CC1	-63*	-26%	-17
O=C(N/N=C/c1ccc(OC(F)F)cc1OC(F)F)c1ccc(Br)cc1	-88*	2%	-13
SMILES	D3 antag	a7 integrin act	D3 ag
Cc1nc(N2CCc3ccccc3C2)[nH]c(=O)c1Cc1ccccc1	12	-16%	3
CC(=O)N1CCN=C1SCc1cccc(C)c1	3	13%	1
O=C1C(=Cc2ccccn2)CCc2ccccc21	-67*	-26%	-15
O=C(O)c1ccc(-n2c(=O)c3ccccc3c3ccccc3c2=O)cc1	-20	-15%	9
Cc1noc(NS(=O)(=O)c2ccc(NC(=O)COc3ccc(Cl)cc3Cl)cc2)c1C	13	-14%	-1
O=C(OCC(=O)N1N=C(c2ccc(Cl)cc2)CC1c1ccco1)c1cccnc1 (stereo unspecified)	-2	-56%	-8
CCN(CC)CCN(Cc1cc2cc3c(cc2[nH]c1=O)OCO3)C(=S)NCCCOC	-52*	-48%	-6
Cc1ccc(CSc2nc(N)cc(N)n2)cc1	17	-11%	0
